L3MBTL1 block: blocks human L3MBTL1. AlphaScreen L3MBTL1–H3K9me1 peptide binding. Q9Y468. Potency, µM (highest dose often 57.1 µM), for the others: top-dose activity, negative = inhibition, hits mostly inhibitors. 230,000 compounds, 0.66% hits; note: % is set by controls: 0 for no effect and ±100 for the full control effect; nearly all actives have a fitted effect of over 60% in size
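Displacement of a biotinylated histone H3(1-15) peptide monomethylated at Lys9 (75 nM) from L3MBTL1 (50 nM) was measured by AlphaScreen after a 30 min room-temperature compound incubation; cefsulodin titration served as intraplate control.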
HP1b chromo inh: HP1-beta chromodomain-methylated histone interaction inhibition | AlphaScreen HP1-beta / biotin-H3K9me3 peptide binding | 390,000 compounds, 0.56% hits | Potency, µM (highest dose often 114 µM), for inactives: at the highest dose activity change, negative = inhibition, actives largely listed as inhibitors | P83916; note: nearly all actives have a fitted effect of over 70% in size
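HP1-beta protein (50 nM final) preincubated 30 min at room temperature with biotinylated H3(1-18)K9me3 peptide (50 nM) in PBS pH 7.4, 0.01% Tween-20, then compound added for 30 min. AlphaScreen streptavidin donor/nickel chelate acceptor beads (10 ug/mL final), 30 min dark, luminescence read.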
PLK1 PBD inh: blocks phosphopeptide binding to human PLK1 polo-box domain; Plk1 PBD binding of FITC phosphopeptide, fluorescence polarization; P53350; Potency, µM, for the others: max response, negative = inhibition, hits mostly inhibitors; 360,000 compounds, 2.8% hits; note: series mostly up to about 57 µM; % is set by controls: 0 for no effect and ±100 for the full control effect; nearly all actives have a fitted effect of over 65% in size
VDR inh: inhibitors of human vitamin D receptor; 400,000 compounds, 0.93% hits; Potency, µM, for the others: max response, negative = inhibition, usual class: inhibitors; VDR-SRC2-3 peptide fluorescence polarization, 2 h; P11473; note: % is set by controls: 0 for no effect and ±100 for the full control effect
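Fluorescence polarization assay measuring small-molecule disruption of VDR binding to the coregulator peptide SRC2-3. Compounds were pin-transferred (23 nl) into the reagent mix and incubated 2 h at room temperature before reading.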
JMJD2A Tudor: JMJD2A Tudor domain (human) inhibition | O75164 | AlphaScreen JMJD2A-Tudor / H3K4me3 peptide binding | Potency, µM (doses to about 114 µM), inactives show at the highest dose activity change, negative = inhibition, most hits filed as inhibitors | 390,000 compounds, 4.4% hits | AID 504339; note: % is set by controls: 0 for no effect and ±100 for the full control effect; nearly all actives have a fitted effect of over 50% in size
BAZ2B inh: blocks human BAZ2B | Q9UIF8 | AlphaScreen BAZ2B-H3K14Ac peptide displacement | Potency, µM (top dose mostly 114 µM), without a hit: at the top dose activity change, negative = inhibition, usual class: inhibitors | 360,000 compounds, 4.4% hits | AID 504333; note: % is set by controls: 0 for no effect and ±100 for the full control effect; nearly all actives have a fitted effect of over 60% in size
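BAZ2B (50 nM) with biotin-H3(5-23)K14Ac peptide (50 nM) in PBS pH 7.4, 0.01% Tween-20, preformed 30 min, then compound 30 min at room temperature; top concentration 110uM. AlphaScreen streptavidin donor/nickel chelate acceptor beads (10 ug/mL final), 20 min dark, signal read.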
* marks the source's active call; other numbers are inactive results; ? = inconclusive; · = no result given; [ ] = remark or other dose. Hits are enriched below; roughly 6.9% of the tested compounds scored in any of these assays. Calls come from the whole dose curve; as a rule, active = well fitted curve in the direction sought with a large enough effect; inconclusive = small, poorly fitted or top-dose-only effect, or another doubt; inactive = no such curve, though single readings can be large; an effect the other way counts as inactive or inconclusive. Potency is the fitted concentration of half-maximal effect.

SMILES	L3MBTL1 block	HP1b chromo inh	PLK1 PBD inh	VDR inh	JMJD2A Tudor	BAZ2B inh
CCOc1ccc(NC(=O)c2cc3ccccc3cc2O)cc1	·	-8%	?	-17%	79µM*	56µM*
NS(=O)(=O)c1ccc(N/N=C/c2ccc(C(=O)O)cc2)c([N+](=O)[O-])c1	0%	31%	5%	7%	-15%	?
CCn1cc(C(=O)N2CCN(c3cccc(C)c3C)CC2)c2cc(OC)c(OC)cc2c1=O	·	0%	·	3%	-25%	-31%
Cc1ccc(S(=O)(=O)OCC(=O)Nc2ccc(C(=O)O)c(O)c2)cc1	·	-10%	-13%	-27%	20µM*	·
Cc1nc(-c2ccc(S(=O)(=O)N3CCN(c4cccc(C)c4C)CC3)cc2)co1	·	-14%	24µM*	?	?	?
O=C(N/N=C/c1ccc(O)cc1)c1cc(C23CC4CC(CC(C4)C2)C3)[nH]n1	-7%	6%	1%	-8%	-27%	-28%
Cc1ccn2c(-c3csc(NCc4ccccc4)n3)c(C)nc2c1	-3%	?	-10%	-8%	56µM*	32µM*
Cc1cccc(Cl)c1OCCCN1CCOCC1	3%	?	-10%	-17%	1.6µM*	?
Cc1ccc(/C(=N\S(=O)(=O)c2ccc(Br)cc2)Nc2ccccc2C)cc1	·	23%	-9%	-16%	-8%	-2%
COc1cc(/C=C2/SC(=O)N(Cc3ccccc3Cl)C2=O)ccc1OCc1ccncc1	0%	25%	-4%	89µM*	-24%	-5%[57.1 µM]
CC(C)Oc1ccc(CNC(=O)c2sc3ncccc3c2-n2cccc2)cc1	·	13%[57 µM]	·	16%	-1%	2%
COc1ccc(-c2ncc3ccccn23)cc1OC	5%	?	-1%	8%	3.5µM*	32µM*
CN1CCN(/N=C/c2ccc(N(C)c3ccccc3)cc2)CC1	-9%[11.4 µM]	-5%	-1%	5%	-32%	35µM*
CC(=O)c1sc(NC(=O)CCNC(=O)c2ccco2)nc1-c1ccccc1	·	13%	-16%	6%	-18%	?
Cc1ccc(-n2nc(C)c(NC(=O)CCl)c2C)cc1C	-2%	23%	1%	3%	7%	3%
COCCC(=O)N1CCC(Oc2ccc(C(=O)N3CCCC(COC)C3)cc2)CC1 (stereo not drawn)	·	28%	1%	-15%	1%	-12%
COC(=O)c1cc(NC(=O)CCc2c(C)nc3c(c(C)nn3C(C)(C)C)c2C)cc(C(=O)OC)c1	·	25%	·	7%	-17%	-4%
Cc1ccc(/C=C/C(=O)Nc2cccc(S(=O)(=O)N3CCOCC3)c2)o1	-18%	50µM*	-15%	-9%	-28%	-32%
CCCCCCCC/C=C/CCCCCCCC(=O)NCCOP(=O)(O)O	·	·	·	28µM*	·	·
Fc1ccc(-c2csc3ncnc(Cl)c23)cc1	2%	?	21µM*	?	?	-2%
Brc1ccc(C2=Nn3c(Cn4nnc5ccccc54)nnc3SC2)cc1	2%	?	12µM*	?	-27%	-5%
C#C[C@]1(O)CCC2C3CCC4=Cc5oncc5C[C@@]4(C)C3CC[C@@]21C (stereo partly drawn)	·	·	·	-12%	·	·
O=C(NCc1ccccc1)Nc1cccn(Cc2ccccc2)c1=O	0%	-1%	3%	-3%	-21%	-1%
COc1ccc(CN(CCN(C)C)Cc2ccccc2)c(OC)c1	-10%	-39%	-6%	-16%	2.5µM*	79µM*
CC(=O)[C@]1(O)Cc2c(O)c3c(c(O)c2[C@@H](O[C@H]2C[C@H](N)[C@H](O)[C@H](C)O2)C1)C(=O)c1ccccc1C3=O	·	-38%	5.3µM*	?	?	·
Cc1ccc(NC(=S)NCc2ccc(F)cc2)c(C)c1	-5%	26%	0%	4%	-26%	-5%
CCCCn1c(-c2csc3ccccc23)n[nH]c1=S	·	22%	-11%	-1%	?	-2%
Nc1nc(SCC(=O)Nc2ccc(Br)cc2Br)n[nH]1	0%	14%	1%	-8%	-23%	·

Bioassay records from PubChem.
